# HP1b chromo inh = HP1-beta chromodomain-methylated histone interaction inhibition; AID 540317; actives 0.56% (n = 390,000); Potency, µM (highest dose often 114 µM), inactives show at the top dose activity change, negative = inhibition, most hits filed as inhibitors; AlphaScreen HP1-beta / biotin-H3K9me3 peptide binding; P83916; also: potency is read from the fitted curve at half-maximal effect; nearly all actives have a fitted effect of over 70% in size
#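 HP1-beta protein (50 nM final) preincubated 30 min at room temperature with biotinylated H3(1-18)K9me3 peptide (50 nM) in PBS pH 7.4, 0.01% Tween-20, then compound added for 30 min. AlphaScreen streptavidin donor/nickel chelate acceptor beads (10 ug/mL final), 30 min dark, luminescence read.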
# JMJD2A Tudor inh = inhibitors of human JMJD2A Tudor domain; Potency, µM (doses to about 114 µM), inactives show at the highest dose activity change, negative = inhibition, most hits filed as inhibitors; AlphaScreen JMJD2A-Tudor / H3K4me3 peptide binding; AID 504339; actives 4.4% (n = 390,000); also: potency is read from the fitted curve at half-maximal effect; % is scaled to controls: 0 for no effect and ±100 for the full control effect; nearly all actives have a fitted effect of over 50% in size
# BAZ2B block = blocks human BAZ2B. AID 504333. actives 4.4% (n = 360,000). AlphaScreen BAZ2B-H3K14Ac peptide displacement. Q9UIF8. Potency, µM (top dose mostly 114 µM), inactives show at the highest dose activity change, negative = inhibition, hits mostly inhibitors; also: potency is read from the fitted curve at half-maximal effect; % is scaled to controls: 0 for no effect and ±100 for the full control effect; nearly all actives have a fitted effect of over 60% in size
#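 Inhibition is scored as reduced AlphaScreen emission. The BAZ2B/b-H3(5-23)K14Ac complex (50 nM each) in PBS pH 7.4, 0.01% Tween-20 meets compound (up to 110 uM) for 30 min at RT before bead addition.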
# Sfp PPTase inh = inhibitors of Bacillus subtilis Sfp phosphopantetheinyl transferase; AID 1490; actives 3.5% (n = 310,000); Q9F4F7; Potency, µM, for inactives: largest response in the series, negative = inhibition, hits mostly inhibitors; Biochemical Sfp PPTase activity, qHTS;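 also: the enzyme is Sfp with the accession as filed and its product quenches rhodamine fluorescence; potency is read from the fitted curve at half-maximal effect; 0% = enzyme reaction without inhibitor and -100% = no enzyme wells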
#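 Buffer: 50 mM Hepes-Na pH 7.6, 10 mM MgCl2, 0.01% Nonidet P-40, 0.01% BSA. Enzyme 15 nM, pre-exposed to compound 15 min; substrates then added and fluorescence change tracked over 30 min.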
# G9a block = inhibitors of human histone lysine methyltransferase G9a; Potency, µM (series often up to 102 µM), without a hit: top-dose activity, negative = inhibition, actives largely listed as inhibitors; G9a H3K9 monomethylation, AlphaScreen, 2 h; actives 8.8% (n = 350,000); AID 504332; also: potency is read from the fitted curve at half-maximal effect; % is scaled to controls: 0 for no effect and ±100 for the full control effect; nearly all actives have a fitted effect of over 75% in size
#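 AlphaScreen detection with an anti-monomethyl H3K9 antibody quantified product after a 2 h room-temperature reaction containing 500 nM biotinylated H3K9 peptide, 20 µM SAM and 20 nM enzyme, which had been preincubated 15 min with compound.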
# ALOX12 inh = blocks human arachidonate 12S-lipoxygenase; P18054; purified 12hLO, xylenol orange hydroperoxide absorbance; Potency, µM (top dose mostly 108 µM), without a hit: at the top dose activity change, negative = inhibition, most hits filed as inhibitors; actives 1.1% (n = 580,000); AID 1671190; also: potency is read from the fitted curve at half-maximal effect; % is scaled to controls: 0 for no effect and ±100 for the full control effect
# Target sequence (P18054 whole entry, looked up): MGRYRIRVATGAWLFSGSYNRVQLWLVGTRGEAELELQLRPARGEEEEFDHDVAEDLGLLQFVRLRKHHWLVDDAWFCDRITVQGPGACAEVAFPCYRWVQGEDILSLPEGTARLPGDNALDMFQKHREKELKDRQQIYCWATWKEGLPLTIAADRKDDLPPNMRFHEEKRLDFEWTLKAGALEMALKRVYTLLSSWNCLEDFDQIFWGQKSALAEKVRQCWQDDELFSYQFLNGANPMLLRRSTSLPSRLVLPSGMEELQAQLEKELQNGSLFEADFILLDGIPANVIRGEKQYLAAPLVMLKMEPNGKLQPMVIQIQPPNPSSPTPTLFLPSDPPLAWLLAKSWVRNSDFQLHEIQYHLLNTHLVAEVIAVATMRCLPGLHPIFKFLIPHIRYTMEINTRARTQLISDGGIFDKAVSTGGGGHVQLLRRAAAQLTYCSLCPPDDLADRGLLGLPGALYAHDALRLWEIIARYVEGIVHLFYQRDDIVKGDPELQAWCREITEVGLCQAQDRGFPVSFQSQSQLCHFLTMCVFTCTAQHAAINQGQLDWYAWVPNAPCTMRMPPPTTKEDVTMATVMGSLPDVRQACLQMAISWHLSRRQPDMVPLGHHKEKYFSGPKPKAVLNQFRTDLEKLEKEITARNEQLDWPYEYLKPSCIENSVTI
#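 Purified human 12hLO (150 nM final) in 25 mM Hepes, 0.01% Triton X-100, pH 7.0 was preincubated 15 min at room temperature with compound. Then 40 uM arachidonic acid was added, 30 min. Hydroperoxide was read by Fe-XO absorbance ratio 573/405 nm.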
# ME-1 prolif = ME-1 cell growth inhibition; shares compounds with BAZ2B block; ME-1 cell proliferation, ATP luminescence, 48 h; Potency, µM (titrated, usually from 56.1 µM), for inactives: at the top dose activity change, negative = inhibition, hits mostly inhibitors; actives 20% (n = 140)
# * = called active by the depositor; ? = inconclusive; · = no result shown; [ ] = dose if it differs, or a comment. In the library only some 8.7% were active in any assay of this set; here they are far more common. Calls follow the shape of the dose curve; as a rule, active = well fitted curve in the direction sought with a large enough effect; inconclusive = small, poorly fitted or top-dose-only effect, or another doubt; inactive = no such curve, though single readings can be large; an effect the other way counts as inactive or inconclusive.
SMILES,HP1b chromo inh,JMJD2A Tudor inh,BAZ2B block,Sfp PPTase inh,G9a block,ALOX12 inh,ME-1 prolif
CSc1ccc(CN2CCN(C(=O)c3ccncc3)CC2)cc1,-0.7%,-5.6%,-12.5%,11.6%,-3.3%,2.3%,·
COc1ccc(-c2csc(N)n2)cc1,4.5%,-27.5%,-11.2%,4.2%,?,10.2%,-10.6%[25.6 µM]
O=C1c2ccccc2C(=O)N1/N=C/c1ccc(O)c(O)c1O,22.4µM*,22.4µM*,?,7.94µM*,?,·,?
O=C(c1cccs1)N1CCc2n[nH]c(=O)n2CC1,·,·,·,·,·,47.2%,·
CC(c1ccccc1)n1cc2c(c1-c1ccccc1Br)c(=O)n(C)c(=O)n2C (stereo not drawn),-9.0%,?,?,·,-44.2%[59 µM],?,·
CC1(Cc2ccc3c(c2)OCO3)CCCN(C(=O)c2ccc3ncsc3c2)C1 (stereo not drawn),·,·,·,·,·,-29.1%,·
Nc1ccc(N)c(C(=O)O)c1,3.16µM*,3.55µM*,3.98µM*,?,7.94µM*,·,-10.6%
Cn1cc(-c2cc3n(n2)CCCN3C(=O)CCC(=O)NC2CCCC2)c2ccccc21,·,·,·,·,·,-59.4%,·
COc1ccc2[nH]c3c(c2c1)CCN(C)C31CCN(C(=O)c2nccc3ccccc23)CC1,·,·,·,·,·,3.7%,·
COc1ccc(-c2ccc(SCC(=O)NC3CCCC3)nn2)cc1OC,16.0%,-11.8%,-13.8%,10.4%,-7.9%,23.9%,·
COc1ccc(CNC(=O)c2ccc(C(C)(C)C)cc2)cc1,17.3%,-9.3%,0.5%,-5.8%,·,-0.7%,·
O=C1C(CCC(O)c2ccc(F)cc2)C(c2ccc(O)cc2)N1c1ccc(F)cc1 (stereo not drawn),·,·,·,14.8%,-9.2%[2.33 µM],?,8.3%
COc1ccc(OC)c(-c2c3cc(O)c(=O)cc-3oc3cc(O)c(O)cc23)c1,?,1.58µM*,2.82µM*,11.2µM*,6.31µM*,·,22.4µM*
CN(C)CCc1c[nH]c2ccc(CC3COC(=O)N3)cc12 (stereo not drawn),·,·,·,16.2%,6.5%[2.33 µM],·,-5.6%
COc1ccc2c(c1)-c1nc(N)sc1CC2,?,?,?,-13.2%,25.1µM*,?,8.1%[25.6 µM]
C=CN1CCCC1=O,·,·,·,5.4%,·,·,-11.0%
CC(=O)N1Cc2ccccc2CC2(CCCCN2CC2CCCC2)C1 (stereo not drawn),·,·,·,·,·,67.2%,·
O=C(CCn1c(=S)[nH]c2ccccc2c1=O)NCCc1ccccc1,26.2%,-1.7%,·,5.4%,-31.0%,13.1%,·
COc1cc(C2c3cc4c(cc3C(OC3OC5COC(C)O[C@@H]5C(O)C3O)C3COC(=O)C23)OCO4)cc(OC)c1O (stereo partly drawn),·,·,·,-7.5%,-4.2%[2.33 µM],·,0.794µM*
O=S(=O)(c1ccc2nc(-c3ccco3)c(-c3ccco3)nc2c1)N1CCOCC1,-15.8%,79.4µM*,50.1µM*,10µM*,2µM*,14.1µM*,-11.0%[25.6 µM]
Oc1ccccc1/C=N/Nc1ncc(Br)cn1,30.0%,-11.7%,-33.2%,17.2%,12.0%[59 µM],11.0%,35.5µM*
CC1(NC(=O)C2CC2)CN(Cc2nc(-c3ccc(Oc4ccccc4)cc3)cs2)C1,·,·,·,·,·,14.8%[176 µM],·
Cn1nc(C(=O)Nc2nc(-c3ccc(F)cc3)cs2)c2ccccc2c1=O,·,·,·,·,·,10.0%,·
CCCCCC1CCC(c2ccc(OC(=O)c3ccco3)cc2)CC1 (stereo not drawn),·,·,·,·,·,8.5%,·
O=C(CCSc1ccc(F)c(F)c1)Nc1ccc(-n2cnnn2)cc1,·,·,·,·,·,-89.0%,·
Nc1ccn([C@@H]2O[C@H](CO)[C@@H](O)[C@@H]2O)c(=O)n1,29.1%,0.0%,?,2.1%,-13.1%[59 µM],-15.6%,0.282µM*

# Screening data (PubChem BioAssay)
